PubChem BioAssay (EPA / NIEHS)
Calls of active or inactive are those of the source. How the source made its calls: active means hit-call score of the fitted dose curve at least 0.9, where 1 is the maximum; inactive means score below 0.9.

Read-out: Vascular cell adhesion molecule 1 (VCAM1), VCAM1 (gene 7412)
Assay: BSK_CASM3C_VCAM1: BioMAP Diversity Plus: CASM3C Assay for Vascular cell adhesion molecule 1 (VCAM1) Biomarker Activity (AID 2283055);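 further: VCAM-1 protein level quantified by ELISA on the cells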
Details: primary human coronary artery smooth muscle cells; actives raise or lower the signal

Compound | outcome | AC50
CCC(C)(CC)c1cc(NC(=O)c2c(OC)cccc2OC)on1 | inactive | 
Nn1cnnc1 | inactive | 
CCCCCCCCOC(=O)c1ccccc1C(=O)OCCCCCCCC | inactive | 
Clc1ccc(Cl)cc1 | inactive | 
Cc1ccccc1O | inactive | 
Cc1cc(-c2ccc(N)c(C)c2)ccc1N | inactive | 
CC#Cc1cc(C)nc(Nc2ccccc2)n1 | inactive | 
CO/C=C(/C(=O)OC)c1ccccc1COc1cccc(C(F)(F)F)n1 | inactive | 
ClC1=C(Cl)[C@]2(Cl)[C@@H]3[C@@H](Cl)[C@H]4O[C@H]4[C@@H]3C1(Cl)C2(Cl)Cl | inactive | 
C=CC(=O)NCNC(=O)C=C | inactive | 
CCCCCCCCCc1ccc(O)cc1 |  | 33.6 µM (active)
N#Cc1ccc(N(CC(N)=O)CC(F)(F)F)cc1C(F)(F)F | inactive | 
CCC(C)(c1ccc(O)cc1)c1ccc(O)cc1 | inactive | 
O=C(N[C@H]1CN2CCC1CC2)c1cc2ccoc2cn1 | inactive | 
ClC1=C(Cl)[C@]2(Cl)[C@@H]3[C@@H]4C[C@@H]([C@H]5O[C@@H]45)[C@@H]3[C@@]1(Cl)C2(Cl)Cl | inactive | 
O=C(NC(=O)c1cc(F)c(F)cc1Cl)Nc1cc(F)ccc1N1CCC(C(=O)O)CC1 | inactive | 
O=S(=O)(O)C(F)(F)C(F)(F)C(F)(F)C(F)(F)C(F)(F)C(F)(F)F | inactive | 

Compound | outcome | AC50
C1CC2OC2CC1C1CO1 (stereo not given) | inactive | 
ClC1=C(Cl)[C@]2(Cl)[C@@H]3[C@H]4C[C@H]([C@@H]5O[C@H]45)[C@@H]3[C@@]1(Cl)C2(Cl)Cl | inactive | 
C[C@]12CCC(=O)C=C1CC[C@@H]1[C@@H]2CC[C@]2(C)C(=O)CC[C@@H]12 | inactive | 
CCC(C)c1cc([N+](=O)[O-])cc([N+](=O)[O-])c1O (stereo not given) | inactive | 
CCC(=O)O[C@H]1CC[C@H]2[C@@H]3CCC4=CC(=O)CC[C@]4(C)[C@H]3CC[C@]12C | inactive | 
Clc1ccc(C(Cl)(Cl)Cl)cc1 | inactive | 
Oc1ccc(Cl)cc1Cl | inactive | 
C[C@]12CCC(=O)C=C1CC[C@@H]1[C@@H]2CC[C@@]2(C)[C@H]1CC[C@]2(C)O | inactive | 
CC(C)C(=O)OCC(C)(C)C(OC(=O)C(C)C)C(C)C (stereo not given) | inactive | 
O=NN(c1ccccc1)c1ccccc1 | inactive | 
Oc1ccc(C(c2ccc(O)cc2)(C(F)(F)F)C(F)(F)F)cc1 |  | 31 µM (active)
CCCCCCOC(=O)c1ccccc1C(=O)OCCCCCC | inactive | 
Sc1ccccc1 | inactive | 
Clc1ccc(C(c2ccccc2Cl)C(Cl)(Cl)Cl)cc1 (stereo not given) |  | 11.7 µM (active)
c1cc2ccc3cccc4ccc(c1)c2c34 | inactive | 
CCCN(CCC)N=O | inactive | 

Read-out: Collagen III, COL3A1 (gene 1281)
Assay: BSK_hDFCGF_CollagenIII: BioMAP Diversity Plus: hDFCGF Assay for Collagen III Biomarker Activity (AID 2283056)
Details: primary human foreskin fibroblasts; actives raise or lower the signal
Method in brief: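 Human foreskin primary fibroblasts were exposed to test chemicals for 24 h, after which collagen III was quantified by ELISA. Activity was fitted bidirectionally against DMSO as negative control and baseline.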

Compound | outcome | AC50
CCC(C)(CC)c1cc(NC(=O)c2c(OC)cccc2OC)on1 | inactive | 
Nn1cnnc1 | inactive | 
CCCCCCCCOC(=O)c1ccccc1C(=O)OCCCCCCCC | inactive | 
Clc1ccc(Cl)cc1 | inactive | 
Cc1ccccc1O | inactive | 
Cc1cc(-c2ccc(N)c(C)c2)ccc1N | inactive | 
CC#Cc1cc(C)nc(Nc2ccccc2)n1 | inactive | 
CO/C=C(/C(=O)OC)c1ccccc1COc1cccc(C(F)(F)F)n1 |  | 1.75 µM (active)
ClC1=C(Cl)[C@]2(Cl)[C@@H]3[C@@H](Cl)[C@H]4O[C@H]4[C@@H]3C1(Cl)C2(Cl)Cl | inactive | 
C=CC(=O)NCNC(=O)C=C | inactive | 
CCCCCCCCCc1ccc(O)cc1 |  | 9.87 µM (active)
N#Cc1ccc(N(CC(N)=O)CC(F)(F)F)cc1C(F)(F)F | inactive | 
CCC(C)(c1ccc(O)cc1)c1ccc(O)cc1 |  | 20 µM (active)
O=C(N[C@H]1CN2CCC1CC2)c1cc2ccoc2cn1 | inactive | 
ClC1=C(Cl)[C@]2(Cl)[C@@H]3[C@@H]4C[C@@H]([C@H]5O[C@@H]45)[C@@H]3[C@@]1(Cl)C2(Cl)Cl | inactive | 
O=C(NC(=O)c1cc(F)c(F)cc1Cl)Nc1cc(F)ccc1N1CCC(C(=O)O)CC1 | inactive | 

Compound | outcome | AC50
O=S(=O)(O)C(F)(F)C(F)(F)C(F)(F)C(F)(F)C(F)(F)C(F)(F)F | inactive | 
C1CC2OC2CC1C1CO1 (stereo not given) | inactive | 
ClC1=C(Cl)[C@]2(Cl)[C@@H]3[C@H]4C[C@H]([C@@H]5O[C@H]45)[C@@H]3[C@@]1(Cl)C2(Cl)Cl | inactive | 
C[C@]12CCC(=O)C=C1CC[C@@H]1[C@@H]2CC[C@]2(C)C(=O)CC[C@@H]12 | inactive | 
CCC(C)c1cc([N+](=O)[O-])cc([N+](=O)[O-])c1O (stereo not given) | inactive | 
Clc1ccc(C(Cl)(Cl)Cl)cc1 | inactive | 
Oc1ccc(Cl)cc1Cl | inactive | 
C[C@]12CCC(=O)C=C1CC[C@@H]1[C@@H]2CC[C@@]2(C)[C@H]1CC[C@]2(C)O | inactive | 
CC(C)C(=O)OCC(C)(C)C(OC(=O)C(C)C)C(C)C (stereo not given) | inactive | 
O=NN(c1ccccc1)c1ccccc1 | inactive | 
Oc1ccc(C(c2ccc(O)cc2)(C(F)(F)F)C(F)(F)F)cc1 |  | 13.1 µM (active)
CCCCCCOC(=O)c1ccccc1C(=O)OCCCCCC |  | 7.56 µM (active)
Sc1ccccc1 | inactive | 
Clc1ccc(C(c2ccccc2Cl)C(Cl)(Cl)Cl)cc1 (stereo not given) |  | 6.51 µM (active)
c1cc2ccc3cccc4ccc(c1)c2c34 | inactive | 
CCCN(CCC)N=O | inactive | 
